# Hits are enriched below; roughly 3.9% of the tested compounds scored in any of these assays.
# HTT promoter inh = HTT promoter inhibition; HEK293 HTT promoter firefly luciferase reporter, 24 h; hit rate 0.93% among 48,000; AID 1508623; Potency, µM (doses to about 57.5 µM), inactives show at the top dose activity change, negative = inhibition, actives largely listed as inhibitors; also: potency is read from the fitted curve at half-maximal effect; nearly all actives have a fitted effect of over 50% in size
#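 HEK293 Fluc reporter, 2,500 cells/well, 24 h pre-culture; cpds up to 57.5 uM final, 24 h 37 degrees C; Dual-Glo, 10 min RT; normalized vehicle = 0%, zero RLU = -100%.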
# p53null 32C kill = p53 null cell cytotoxicity, permissive temperature | H1299-neo p53 null cells, ATP luminescence, 24 h, 32C | Potency, µM (titrated, usually from 46.1 µM), for the others: at the highest dose activity change, negative = cytotoxicity, most hits filed as cytotoxic | hit rate 0.62% among 55,000 | AID 903;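 also: potency is read from the fitted curve at half-maximal effect; 0% = DMSO only and -100% = full killing by 100 µM tamoxifen; nearly all actives have a fitted effect of over 55% in size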
#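 H1299-neo, 600 cells/well; overnight 37C; cpd up to 46 uM, 24 h at 32C; ATPlite luminescence after 20 min RT; normalized to DMSO (0%) and tamoxifen 100 uM (100% kill); Hill-fit AC50.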
# HTT-AS promoter = activates huntingtin-antisense promoter activity; HEK293 HTT-AS promoter firefly luciferase reporter, 24 h; response scale: percent change from vehicle, -100% = no light; Potency, µM (titrated, usually from 57.5 µM), for inactives: at the top dose activity change, positive = activation, hits mostly activators; hit rate 0.24% among 48,000; AID 1508624; also: potency is read from the fitted curve at half-maximal effect; nearly all actives have a fitted effect of over 55% in size
#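 HEK293 luciferase promoter-reporter cells (2,500/well) plated 24 h, then compounds added at up to 57.5 uM final for 24 h at 37 °C. Firefly luminescence by Dual-Glo, normalized to vehicle (0%) and zero RLU (-100%).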
# DRV1 agonist = activates human resolvin D1 receptor GPR32; hit rate 2.5% among 48,000; activation, % at 76.9 µM; CHO-K1 GPR32 beta-arrestin PathHunter luminescence, 90 min; zero percent set by DMSO-only wells; O75388;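 active = activation of at least 60% and not above a set upper limit, about 1 call in 100 departs from these limits; inconclusive = activation of 40% to 60%, or above that upper limit; inactive = activation under 40%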; also: 0% is about no effect
# Target sequence (O75388 whole entry, looked up): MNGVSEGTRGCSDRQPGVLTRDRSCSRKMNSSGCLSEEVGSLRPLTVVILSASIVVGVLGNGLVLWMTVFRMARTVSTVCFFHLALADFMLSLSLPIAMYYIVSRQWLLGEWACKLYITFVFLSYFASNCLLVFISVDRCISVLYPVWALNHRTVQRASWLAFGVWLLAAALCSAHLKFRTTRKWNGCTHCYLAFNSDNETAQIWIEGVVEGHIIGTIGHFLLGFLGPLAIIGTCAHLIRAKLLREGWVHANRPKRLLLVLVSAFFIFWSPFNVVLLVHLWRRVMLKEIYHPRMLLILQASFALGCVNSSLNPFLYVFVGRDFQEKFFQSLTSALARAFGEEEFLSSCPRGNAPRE
#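 Cells are plated overnight, treated with compounds in DMSO for 90 minutes at 37 °C, and developed with PathHunter detection reagent for 1 hour before luminescence is read; signal reflects beta-arrestin binding to GPR32 in engineered CHO-K1 cells.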
# p53null 39C tox = p53 null cell cytotoxicity, nonpermissive temperature; Potency, µM (series often up to 46.1 µM), without a hit: top-dose activity, negative = cell killing, most hits filed as cytotoxic; hit rate 0.97% among 55,000; H1299 p53-null (neo) cells, 39C, ATPlite viability, 24 h;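 also: potency is read from the fitted curve at half-maximal effect; 0% = DMSO only and -100% = full killing by 100 µM tamoxifen; nearly all actives have a fitted effect of over 50% in size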
#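 Following overnight plating at 37C (600 cells/well), H1299-neo or H1299-p53A138V cells are dosed up to 46 uM. Incubation lasts 24 hr at 39C before ATP detection.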
# * = called active by the depositor; ? = inconclusive; . = not tested or not shown. Unless noted, calls follow the shape of the dose curve; as a rule, active = well fitted curve in the direction sought with a large enough effect; inconclusive = small, poorly fitted or top-dose-only effect, or another doubt; inactive = no such curve, though single readings can be large; an effect the other way counts as inactive or inconclusive.
SMILES,HTT promoter inh,p53null 32C kill,HTT-AS promoter,DRV1 agonist,p53null 39C tox
Oc1ccccc1-c1nc(/C=C/c2ccccc2Cl)no1,15.0%,10µM*,-36.3%,1.0,10µM*
Cc1cccc(N2CCN(C(=O)Cn3c(=O)c4cccn4c4ccc(F)cc43)CC2C)c1 (configuration not stated),-16.6%,4.7%,-26.4%,-37.3,3.1%
Cc1cc(C)c(NC(=O)Cn2c(=O)n(Cc3ccc(C(=O)NCc4ccco4)cc3)c(=O)c3sccc32)c(C)c1,?,?,-31.6%,-12.6,10µM*
COc1ccc(Nc2c3c(nc4ccc(NC(=O)/C=C/c5cccc(OC)c5OC)cc24)CCCC3)cc1OC,?,10µM*,-95.0%,-0.5,3.16µM*
Cc1ccc(NC(=O)c2cccc(C(C)(C)C#N)c2)cc1Nc1ccc2ncn(C)c(=O)c2c1,?,.,-30.9%,.,.
CCC(=O)N1CCc2cc(S(=O)(=O)CCC(=O)Nc3ccc(C)c(F)c3)ccc21,.,-3.3%,.,.,-2.8%
COCCNC(=O)c1ccc(CN2CCOCC2)cc1,.,1.9%,.,.,-0.1%
COc1ccc(C)cc1Nc1c2c(nc3ccccc13)CCC2,?,-9.9%,-44.1%,2.0,15.8µM*
CCOC(=O)c1ccc(N2C(=O)c3[nH]nc(-c4ccc(OC)cc4)c3C2c2ccccc2Cl)cc1 (configuration not stated),-2.1%,9.0%,-0.2%,-5.6,9.6%
CCN1CCN(Cc2ccc(-c3cc4c(N[C@H](C)c5ccccc5)ncnc4[nH]3)cc2)CC1,?,.,-37.8%,.,.
COc1ccc(NC(=O)c2c(NCc3ccc(OC)c(OC)c3OC)sc3c2CCC3)c(OC)c1,-16.0%,4.2%,-13.1%,-17.0,-3.6%
CCOc1ccccc1NC(=O)c1c(NC(=O)COc2ccccc2)sc2c1CCCC2,-7.9%,-0.5%,-6.2%,105.2*,-4.2%
CCn1c(=O)cc(SCC(=O)NCCc2ccc(Cl)cc2)c2ccccc21,-17.0%,-1.6%,-16.6%,?,-15.1%
CCOC(=O)c1ccc(N2C(=O)c3n[nH]c(-c4cccs4)c3C2c2ccc(C(C)C)cc2)cc1 (configuration not stated),25.1µM*,32.8%,-51.4%,-27.7,?
Cc1c2cnn(-c3ccccc3)c(=O)c2c(C)n1CC(=O)N1CCN(c2ccc(F)cc2)CC1,?,0.5%,-34.2%,-0.5,-16.5%
COc1ccc(Nc2c3c(nc4ccc(NC(=O)/C=C/c5cc(OC)c(OC)c(OC)c5)cc24)CCCC3)cc1OC,31.6µM*,12.6µM*,-76.5%,-10.1,7.08µM*
Cc1cc(OCCCS(C)(=O)=O)cc(C)c1-c1cccc(COc2ccc3c(c2)OC[C@H]3CC(=O)O)c1,-33.6%,.,-27.9%,.,.
O=C1CCc2ccc(OCCCCN3CCN(c4cccc(Cl)c4Cl)CC3)cc2N1,-8.5%,.,-9.8%,89.7*,.
O=C(CSc1cn(CCNC(=O)c2ccccc2F)c2ccccc12)Nc1ccc2c(c1)OCCO2,-5.9%,.,-8.5%,?,.
Cc1nn(C)c2c1c(C(F)(F)F)cc(=O)n2CC(=O)N1CCCCC1C (configuration not stated),-2.2%,-7.4%,-13.8%,79.9*,-7.5%
COc1ccc(NC(=O)c2ccc(-c3nc(CSc4ccc(C)cc4)c(C)o3)cc2)cc1Cl,4.47µM*,?,-8.0%,-4.2,-5.3%
O=C(CN1C=NS(=O)(=O)c2ccc(C(F)(F)F)cc21)Nc1cccc(C(F)(F)F)c1,-19.3%,0.5%,-30.3%,98.7*,-17.9%
Cn1ccc2c(OCC(=O)NCc3ccccc3Cl)cccc2c1=O,-17.3%,-7.2%,-15.2%,86.1*,25.5%
Cc1ccc(CNC(=O)c2ccc3nc(N4CCCCC4)sc3c2)cc1,?,-10.8%,-37.2%,6.0,-10.9%
CCCCNC(=O)c1cnn2c(C)c(Cc3c(C)cc(C)cc3C)c(C)nc12,?,?,-59.1%,-40.8,22.5%
COc1ccc(/C=C/C(=O)Nc2ccc3nc4c(c(Nc5ccc(OC)c(OC)c5)c3c2)CCCC4)cc1,?,12.6µM*,-94.2%,-3.1,6.31µM*
Cc1nc2cc(-c3cccc(F)c3)nn2c(C)c1CCC(=O)Nc1ccccc1C(N)=O,2.24µM*,-2.1%,-71.3%,-1.5,-17.4%
CCOc1ccc(C2=CC(c3cccc(Br)c3)n3c(nc4ccccc43)N2)cc1Cl (configuration not stated),33.7%,-0.9%,?,-4.4,10.1%

# Bioassay records (PubChem BioAssay)
